Laboratory results as given in PubChem BioAssay AID463116 (University of Pittsburgh Molecular Library Screening Center, 2010).
Out of some 1,000 compounds screened, about 710 (71%) were called active. Another 7% or so got no clear call; they are omitted.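 The calls were made as follows: active = inhibition of receptor movement into the nucleus at or above a set limit in both runs, with normal cell brightness and cell count; inconclusive = limit reached in only one run, brightness and count normal; inactive = the rest.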 So high a share suggests a set chosen from earlier hits. Not all results are given here.

Assay: dynein cargo transport inhibitors, GR-EGFP translocation, confirmation, imaging, high-content imaging, GR-EGFP cells (AID 463116);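 as to inhibition: dexamethasone at 1 µM final in well for 30 min; nuclear minus cytoplasmic GR-EGFP mean intensity difference in channel 2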
Conditions: 3617.4 GR-EGFP nuclear translocation imaging, dexamethasone-induced, at 20 µM; inhibition: stronger effect = higher value; z-score: measured here: cell count per field
In the case of `Cc1cc(-c2n[nH]c(=S)n2/N=C/C(Br)=C/c2ccccc2)n[nH]1`, the inhibition is reported as 80.8% (active) and the z-score is reported as 0.326. In the case of `O=[N+]([O-])c1cc(S(=O)(=O)CCCN2CCOCC2)ccc1F`, the inhibition is reported as 80.5% (active) and the z-score is reported as 0.409. For `CCOC(=O)C(=Cc1ccccc1OC)C(=O)OCC`, the inhibition was 82.2% (active) and the z-score was 0.778. In the case of `C=CS(=O)c1sc(Cl)c(N2CCOCC2)c1[N+](=O)[O-]` (stereo unspecified), the inhibition is reported as 83.2% (active) and the z-score is reported as -0.577. In the case of `Nc1ccccc1SC(C[N+](=O)[O-])c1ccccc1` (stereo unspecified), the inhibition is reported as 71.2% (active) and the z-score is reported as -0.448. With `COC(=O)/C=C\C(=O)Nc1cccc([N+](=O)[O-])c1` the inhibition was 77.7% (active) and the z-score was -1.06. With `O=C(Nc1ccccc1)c1nnsc1S(=O)(=O)c1ccc(Cl)cc1` the inhibition was 38.8% (inactive) and the z-score was -5.42. With `CC1(C)CCSC(/C=C/c2ccccc2)=N1` the inhibition was 90.7% (active) and the z-score was -0.988. With `Cc1cc(C)nc(S/C=C/C(=O)c2ccccc2)n1` the inhibition was 68.4% (active) and the z-score was 1.05. In the case of `CCN(CC)c1ccc2oc(=O)c(C)nc2c1`, the inhibition is reported as 82.6% (active) and the z-score is reported as 0.353. With `Clc1cccc(-c2nc3nc4ccccc4nc3n2Cc2ccco2)c1` the inhibition was 12.8% (inactive) and the z-score was 0.105. In the case of `CC(C)(C)C1C/C(=C/c2ccco2)C(=O)/C(=C/c2ccco2)C1` (stereo unspecified), the inhibition is reported as 184% (inactive) and the z-score is reported as 0.226. With `CC1CCN(C(=O)c2ccc(S(=O)(=O)Cc3cc(F)ccc3F)c([N+](=O)[O-])c2)CC1` the inhibition was 37.2% (inactive) and the z-score was 0.248. With `CCN1/C(=C/c2ccc3ccc(C)cc3[n+]2CC)Sc2ccccc21` the inhibition was 99.7% (active) and the z-score was 0.0317. For `Oc1c(C=Nc2cccc3nsnc23)ccc2ccccc12`, the inhibition was 23.9% (inactive) and the z-score was 0.36. In the case of `O=C1/C(=C\c2cccnc2)CN(Cc2ccccc2)C/C1=C\c1cccnc1`, the inhibition is reported as 81.1% (active) and the z-score is reported as 0.0646. For `Cn1c(=O)c([N+](=O)[O-])c(Oc2ccccc2)c2ccccc21`, the inhibition was 77.8% (active) and the z-score was 0.222. In the case of `COc1ccc(-c2csc3nc(-c4ccccc4F)oc(=O)c23)cc1OC`, the inhibition is reported as 76.8% (active) and the z-score is reported as 0.201. In the case of `COc1ccc(C(CCN(Cc2ccc(OC)c(OC)c2)C(=O)CCl)c2ccccc2)cc1` (stereo unspecified), the inhibition is reported as 90.9% (active) and the z-score is reported as -0.513. In the case of `O=C(CCl)N(Cc1cccc([N+](=O)[O-])c1)c1cccc(Cl)c1`, the inhibition is reported as 84.8% (active) and the z-score is reported as 0.159. With `CCC1=C/C(=C\c2ccc3c(c2)OCO3)C(=O)S1` the inhibition was 30.5% (inactive) and the z-score was 0.474. For `CC1=C/C(=N\OS(=O)(=O)c2ccccc2)C=CC1=O`, the inhibition was 85.1% (active) and the z-score was 0.68. In the case of `O=C(/C=C/Sc1ncn[nH]1)c1ccc(Cl)cc1`, the inhibition is reported as 69.1% (active) and the z-score is reported as 0.228. For `Cc1cc(C)c2c3c(sc2n1)C(c1ccccc1)C(C#N)=C(N)O3` (stereo unspecified), the inhibition was 23.6% (inactive) and the z-score was 0.166. For `COc1cc2c(cc1O)C(SC)=NC(C)(C)C2`, the inhibition was 79.1% (active) and the z-score was 0.013. For `O=S1(=O)CCC(NC(=S)SCc2ccccc2Br)C1` (stereo unspecified), the inhibition was 67.1% (active) and the z-score was -0.249. For `COc1ccc(C(=O)NCC(=O)N/N=C/c2ccc([N+](=O)[O-])o2)cc1OC`, the inhibition was 59.2% (active) and the z-score was -0.0055. In the case of `N#C/C(=C/c1ccc(N2CCCCC2)o1)C(=O)NCCc1c[nH]c2ccccc12`, the inhibition is reported as 96.8% (active) and the z-score is reported as 0.0808. In the case of `Cc1cccc(Oc2c([N+](=O)[O-])c(=O)n(C)c3ccccc23)c1`, the inhibition is reported as 65.6% (active) and the z-score is reported as 0.355. For `C[C@@H]1C[C@@H]2O[C@H]2/C=C\C=C\C(=O)Cc2c(Cl)c(O)cc(O)c2C(=O)O1`, the inhibition was 90.1% (active) and the z-score was -0.431. With `Cc1cccc2cc3c(N)c(C(=O)N4CCCc5ccccc54)sc3nc12` the inhibition was 97.1% (active) and the z-score was -0.357. With `Cc1cc(C(=O)NCCc2ccc(Cl)cc2)n(-c2ccccc2)n1` the inhibition was 16.2% (inactive) and the z-score was 0.17. With `Cc1[nH]c(=O)c(C(=O)/C=C/c2ccccc2)c2c1CCCC2` the inhibition was 71.9% (active) and the z-score was 0.213. In the case of `O=C(CCl)Nc1cccc(CP(=O)(c2ccccc2)c2ccccc2)c1`, the inhibition is reported as 63.6% (active) and the z-score is reported as 0.239. With `Nc1c(C(=O)c2cccs2)sc2nsc(SCCN3CCCCC3)c12` the inhibition was 91.8% (active) and the z-score was 0.159. With `COc1ccc(NC(=O)/C(Cl)=C(/Cl)S(=O)Cc2ccc(C)cc2)cn1` (stereo unspecified) the inhibition was 76.8% (active) and the z-score was 0.179. For `O=C1C=C(c2ccc(Cl)cc2)C(=O)N1Nc1ccccc1`, the inhibition was 81% (active) and the z-score was 1.03. In the case of `COc1ccc(-c2cc(C(F)(F)F)nc(S(C)(=O)=O)n2)cc1OC`, the inhibition is reported as 51.4% (active) and the z-score is reported as 0.253.
